For 74 compounds, INHIBITION results are on record in ChEMBL document CHEMBL4513216, “Probing the Open Global Health Chemical Diversity Library for Multistage-Active Starting Points for Next-Generation Antimalarials” (ACS Infect Dis, 2020).

About 8,600 (12%) of roughly 69,000 compounds showed an effect of 50% or more. The entries come from a sample that favours strong results as a whole.

This assay has as its system Plasmodium berghei. In words: Screen against P. berghei liver stage (PbLuc), transformed with Luciferase, at 10uM. As to conditions: tested at 10 uM. It counts as functional, HepG2.
Take `CC(C)N(CC(N)=O)Cc1csc(-c2ncccn2)n1`: the INHIBITION is -16.8%.
As to `CCc1nccn1C1CCCN(C(=O)c2ccn(-c3ccccc3)n2)C1` (centres undefined), the INHIBITION came to 52.2%.
The figure for `CN1CCC(c2cc(C(F)(F)F)n3ccnc3n2)CC1` is 26.3%; for `CCC(C)NC(=O)Nc1ccc(CN2CCOC2=O)cc1` (centres undefined) it is 29%; for `CCc1c(C(=O)N2CCN(C)[C@@H]3CS(=O)(=O)C[C@@H]32)[nH]c2ccccc12` it is 60.1%.
The result for `c1cncc(-c2ncnc3c2CCN(Cc2ccsc2)CC3)c1` reads 3.58%.
The figure for `Cc1occc1C(=O)NCC(=O)NCCOc1cccc(Cl)c1` is -10.6%.
For the compound `COc1cc(CN2CCC(O)(c3ccc(C)cn3)CC2)cc(Cl)c1OC`, the INHIBITION was 51.3%.
The result for `CC1CCc2nn(CCNC(=O)c3ccco3)c(=O)cc2C1` (centres undefined) reads -16.9%; that for `Cc1cccc(CN2CCn3c(C(=O)N(C)C)cnc3C2)c1`, 50.9%; that for `O=C(NCCc1ccccn1)Nc1cc(C(F)(F)F)c[nH]c1=O`, 1.62%.
The figure for `O=C(CN1CCN(c2nccs2)CC1)Nc1cccnc1` is -24.2%.
As for `O=C(NC1CC1)C1CCN(c2snc3ccccc23)CC1`, the INHIBITION is reported as 37.9%.
The figure for `COc1ccc(-c2ccccc2CCN)c(OC)c1OC` is 50.8%; for `COC(=O)N1CCc2ccc(NC(=O)c3cn(C)nn3)cc2C1` it is -28.4%; for `Cc1ccc(C(=O)N2CCc3c(CN4CCCC4)nn(C)c3C2)cc1C` it is 44.3%.
The figure for `COCC(=O)N1CCC(c2cc(-c3ccc(C)cc3)n[nH]2)C1` (centres undefined) is -16.9%; for `CCC1CN(C)c2ccccc2CN1C(=O)Nc1ccc(C)cc1` (centres undefined) it is 14%.
The figure for `O=C(NC1CC1)C1CCN(c2nc3nc[nH]c(=O)c3s2)CC1` is 50.2%; for `COCc1cc(CNC(=O)c2cc(NC(C)=O)ccc2Cl)n[nH]1` it is 40.6%; for `Cc1cnccc1-c1cnn(CCNC(=O)C(C)(C)C)c1C1CC1` it is 39.7%.
For the compound `CCN(Cc1ccncc1)CC1(O)CCN(C(=O)c2ccccc2C)C1` (centres undefined), the INHIBITION is given as 23.2%.
The figure for `Cc1csc(C2(NCc3ccc(OCC(F)F)cc3)CCCC2)n1` is 14.5%; for `CCOCCCNC(=O)c1nn(CC)cc1Cl` it is 7.9%.
For the compound `CCc1nc(C2CCCN2Cc2nnc(C3CCC3)o2)no1` (centres undefined), the INHIBITION was found to be 41.65%.
Consider `CC(=O)N1CCCC(c2ccc3sc(N)nc3n2)C1` (centres undefined), for which the INHIBITION worked out at 26.3%.
The figure for `NCC1Cc2cccc(-c3nccc(N4CCC(O)CC4)n3)c2O1` (centres undefined) is 92.1%; for `CN(C)C(=O)[C@@H]1C[C@@H]2CCN(Cc3ccc4c(c3)OCO4)C[C@@H]2O1` it is 13.1%.
Turning to `O=C(CC1Cn2ncnc2NC1=O)Nc1cccc(C(F)(F)F)c1` (centres undefined), the INHIBITION is given as 54%.
The result for `COCc1cccc(S(=O)(=O)N2CCSCC2)c1` reads 40%; that for `CSCCN1C(=O)CC(C)(c2ccc(Br)cc2)C1=O` (centres undefined), 42.1%.
As for `O=c1[nH]cccc1-c1nccc(C2(c3ccccc3Cl)CCNCC2)n1`, the INHIBITION is reported as 33%.
`CCCn1cc(-c2cc(C(=O)N(C)C)c3ccc(C)cc3n2)cn1`: the INHIBITION is reported as 8.845%.
On to `O=C1NC2(Cc3ccccc31)CN(CC1CCNCC1)C2`, for which the INHIBITION is 26.7%.
The result for `Cc1cnn(C2CN(c3ncnc4[nH]ccc34)C2)c1` reads 15%; that for `O=C(N[C@@H]1CCN(Cc2ccc(F)cc2F)C[C@H]1O)c1cccnc1`, -26.8%.
The figure for `OCC(O)CSCc1ccc(Cl)cc1Cl` (centres undefined) is 53.9%; for `CCOCCC(=O)N(CCC#N)c1ccc(C)c(C)c1` it is -2.27%; for `COc1ccccc1CNC(=O)C1=NN(c2ccc(C)cc2)C(=O)CN1` it is 18.1%.
The result for `CCc1ccc(O)c(C(=O)NC2CCN(Cc3ccncc3)CC2)c1` reads 48.9%; that for `Cc1nn(C)c(N(C)C)c1CNCc1ccnc(N2CCCCC2)c1`, -56.7%.
Consider `Cc1nnc(SC2CCN(c3sccc3C#N)C2=O)[nH]1` (centres undefined), for which the INHIBITION worked out at 40.7%.
The result for `NC(=O)c1cn[nH]c1C1CCCN1C(=O)COc1ccccc1` (centres undefined) reads 52.7%; that for `CNC(=O)[C@@H]1CCO[C@@H]2CCN(CCc3ccccc3)C[C@H]21`, 8.52%.
The figure for `CCn1ccnc1CN1CCN(c2nc(C)cc(OC)n2)CC1` is 78.3%; for `O=C(CCN1CCc2ccccc21)N1C[C@@H](O)[C@H](N2CCOCC2)C1` it is -8.12%.
The result for `CO[C@@]1(C)C[C@@H](O)C12CCN(C(=O)CCn1c(C)cccc1=O)CC2` reads 46.4%; that for `Cc1noc([C@]23COC[C@H]2CN(C(=O)Cc2ccsc2)C3)n1`, 38.5%.
As for `COc1ccc(N2CCN(Cc3nc(CSC)no3)C(C)C2=O)cc1` (centres undefined), the INHIBITION was -0.55%.
`CCn1cc2[nH]c(OC)c(CNC(=O)C3CCCN(C)C3)cc-2c1=O` (centres undefined): the INHIBITION is 34.4%.
The result for `Nc1cc(-c2ccc(C(=O)O)cc2O)c2cc[nH]c2n1` reads 2.91%.
The figure for `COC(=O)C1CN(Cc2ccn(-c3ccc(F)cc3)n2)C[C@@H](C)O1` (some centres undefined) is 16%; for `Cc1nn(C)cc1C1CC(=O)Nc2c1cnn2C(C)(C)C` (centres undefined) it is -16.5%; for `COc1c(CNC2CCOc3c(Cl)cccc32)c(C)nn1C` (centres undefined) it is 77.8%.
The result for `COCc1nc(C2CC2)nn1-c1ccccc1Cl` reads 37.2%; that for `CO[C@@H]1CCC[C@@H](NC(=O)c2cccc(F)c2)[C@H]1O`, 28.2%; that for `O=C(c1cc2cc(F)ccc2[nH]1)N1CCCCC1Cn1cccn1` (centres undefined), -12.2%.
With `Cc1nn(C)c(C)c1C1CCCN1Cc1nc2ccccc2n1C` (centres undefined), the INHIBITION came out at -55.4%.
The result for `O=c1cc(-c2ccccc2)nc2n1CCCCC2` reads 49%; that for `Cc1nc(-c2ccccc2C)n(CC(=O)NC2CCCC2)n1`, 7.27%.
The result for `Cc1ccc(Nc2nccc(C3CN(C(C)C)C3)n2)nc1` reads 61.7%; that for `CCc1nc(N2CCC3(CC2)CC(=O)N(Cc2ccc(Cl)cc2)C3)no1`, -88.1%; that for `CC(CCc1cccc(F)c1)NC(=O)NCc1ncnn1C` (centres undefined), 56.4%.
The result for `CN1CCN(CCO)C(=O)C12CCN(c1nccs1)CC2` reads 23.1%; that for `O=C(NC1CCCC1)c1nc(COc2ccc3c(c2)OCO3)no1`, 62.9%.
Turning to `Cc1nn(C)c(C)c1CNC(=O)CCn1ncc2c(Cl)cccc21`, the INHIBITION is recorded as 49.9%.
The result for `Cc1ccc(OC2(C(=O)NC(C)Cc3ccncc3)CCNCC2)cc1` (centres undefined) reads 26.7%.
The result for `CN(c1ccncn1)C1CC2(CCN(C(=O)c3cccn3C)C2)C1` (centres undefined) reads 15.9%; that for `CN(C)C(C(=O)NCC1(O)CCCCC1)c1c(F)cccc1F` (centres undefined), -21.2%.
The figure for `c1coc(CN2CCc3ncnc(C4CCOC4)c3CC2)c1` (centres undefined) is 79.6%.
`Cc1cc(F)cc(S(=O)(=O)Nc2ccn(CCCC#N)n2)c1`: the INHIBITION was 26%.
With `O=c1ccc2c(n1Cc1ccncc1)CCN(Cc1ccoc1)CC2`, the INHIBITION is listed as -37.9%.
The result for `CCC[C@H]1CN(S(=O)(=O)c2ccccc2)C[C@@H]1N` reads -2.34%; that for `Cc1nn(C)c(Cl)c1C(=O)NCC1(C(N)=O)CCOCC1`, 27.5%.
